From PubChem BioAssay
Shown are actives, neighbours in structure and some others; about 2.2% of the full set was active somewhere.
C8 TRAIL sens: sensitizes caspase-8 expressing cells to TRAIL | NB7+C8 cells + TRAIL, ATPlite viability luminescence | inhibition (viability loss, TRAIL sensitization), % at 10 µM | 360,000 compounds, 1% hits | AID 624354;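 active = compounds causing at least 50% loss of cell viability in the single-dose screen, relative to plate controls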
iPSC survival up: enhancers of human iPSC single-cell survival; 360,000 compounds, 0.044% hits; survival enhancement, % at 20 µM; AID 602274; hiPSC single-cell survival, ATPlite luminescence; 100% = ROCK inhibitor wells, 0% = DMSO; in the data active = survival enhancement above about 18%;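 note: cells exposed to compounds for 16 hours before the ATP read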
HIF-2a inh: HIF-2a inhibition; 360,000 compounds, 0.72% hits; inhibition, % at 18.8 µM; 786-0 RCC cells HIF-2a reporter, luciferase luminescence, overnight;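 active = inhibition of the luminescence signal of 40% or more relative to plate controls, in a single-dose primary screen at 18.75 µM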
CF NFkB inh: blocks PAF-induced NF-kB reporter in cystic fibrosis cells | AID 588850 | inhibition, % at 5 µM | KKLEB NF-kB-GFP reporter, GFP fluorescence overnight | 360,000 compounds, 0.86% hits;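 active = at least 50% inhibition at 5 µM, scaled per plate between neutral and stimulator controls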;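 note: PAF is a Pseudomonas aeruginosa culture filtrate used as stimulus; plate controls were PAF-stimulated DMSO wells for no effect and unstimulated DMSO wells for full effect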
PPC-1+TRAIL kill: compounds killing PPC-1 cancer cells with TRAIL present (potentiator screen, no TRAIL-free arm) | PPC-1 cells + TRAIL, ATPLite viability luminescence | cell killing (% activity), % at 4 µM or 5 µM | 220,000 compounds, 0.41% hits | AID 1443;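 active = cell killing above 50% in the first pass at 4 µM, then a duplicate retest at 5 µM averaging 50% or more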;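 note: plate controls were cells with TRAIL plus DMSO for no effect and medium-only wells lacking cells for full effect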
KKLEB tox: counter-screen for CF NF-kB inhibitors: cytotoxicity; KKLEB CF airway cells viability, ATPlite luminescence, overnight; hits give low values; cells stimulated with P. aeruginosa culture filtrate; activity change (cytotoxicity), % at 5 µM; 360,000 compounds, 0.36% hits; AID 602141;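 active = corrected activity change at or below -50% at 5 µM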
An asterisk follows results filed as active; / = not tested or not shown.

SMILES | C8 TRAIL sens | iPSC survival up | HIF-2a inh | CF NFkB inh | PPC-1+TRAIL kill | KKLEB tox
C=CCNc1ncnc2c1ncn2C1OC(CO)C(O)C1O (centres undefined) | 56.6* | 2.7 | 12.3 | 26.6 | 11.2 | -37.9
C[C@@H](NC(=O)[C@@H]1Cc2ccccc2CN1)C(=O)Nc1ccc2c(c1)OCO2 | -3.8 | 26.2* | -62.4 | -16.7 | / | 17.3
N#CC(C#N)=NNc1ccc2cn[nH]c2c1 | 0.3 | -0.1 | 3.4 | 79.2* | / | -7.7
O=C1C(Nc2ccccc2)=C(NS(=O)(=O)c2ccccc2)C(=O)c2ccccc21 | 2.7 | -0.9 | -3.9 | 30.9 | 41.3 | 14.0
CC1(C)CC(=O)C2=C(C1)N=C1c3ccccc3C(=O)C1C2c1ccc(Cl)cc1 (centres undefined) | 0.1 | -1.8 | 47.1* | 34.6 | 1.7 | 3.6
CCCCCC(=O)N1C[C@H](n2cc(COC(=O)c3ccccc3)nn2)[C@@H](O)C[C@@H]1c1ccc(Cl)cc1 | 57.5* | 2.6 | 0.4 | -15.8 | / | -12.2
CCC(=O)Nc1ccc(NC(=O)c2oc3ccccc3c2C)cc1 | -0.6 | -0.3 | 62.0* | -5.3 | / | -0.9
O=C(Cn1cnc([N+](=O)[O-])c1)Nc1ccccc1C(F)(F)F | 4.9 | -1.0 | 9.4 | 8.5 | / | -4.5
C=CCc1ccccc1OCC(=O)N/N=C/c1ccc(OC(C)=O)cc1OC(C)=O | 50.2* | -0.9 | -12.6 | 14.8 | 22.8 | -9.5
COc1ccc(N2CC(C(=O)NNC(=O)c3ccc(Br)cc3)CC2=O)c(OC)c1 (centres undefined) | -0.5 | -0.2 | -5.2 | -7.8 | / | -2.7
CCOc1ccc(/C=C2/SC(=S)N(n3c(C)ccc3C)C2=O)cc1 | 50.5* | -1.4 | -5.9 | -0.3 | 4.5 | -7.0
Nc1nc(N)c2nc(-c3ccccc3)c(N)nc2n1 | 78.6* | -0.3 | -22.5 | 3.5 | 21.5 | -2.8
Cc1ccc(NC2=C/C(=N/S(=O)(=O)c3cccs3)c3ccccc3C2=O)cc1 | 95.1* | -2.2 | -152.1 | 80.0* | 37.5 | -70.0*
COc1ccc(CNS(=O)(=O)c2ccc3c(c2)CCN3C(=O)C2CCC2)cc1 | -25.5 | 0.1 | 13.8 | -7.8 | / | -10.8
CC(C)Oc1cccc(C(=O)N/N=C/c2coc3ccccc3c2=O)c1 | -10.2 | 0.1 | 6.4 | 13.7 | / | 15.6
CS(=O)(=O)c1ccc2nc(NC(=O)c3cccc([N+](=O)[O-])c3)sc2c1 | 62.1* | -0.7 | -262.2 | 18.4 | / | -22.4
O=C(/C=C/c1ccccc1Cl)Nc1ccccc1 | 34.5 | -0.5 | -180.8 | 1.3 | 36.3 | -17.2
O=S(=O)(c1cnc(Cl)c(Cl)c1)N1CCc2ccccc21 | 11.9 | 2.4 | 21.8 | -30.2 | 79.9* | 3.4
O=C(N/N=C\c1cc(Cl)ccc1O)c1ccc(S(=O)(=O)N2CCCCC2)cc1 | 20.1 | -2.0 | 7.4 | 14.3 | 51.8* | -17.6
CC(C)c1cccc(-c2ccc3c(c2)S(=O)(=O)c2cccc(C(=O)NCc4ccccc4)c2C3=O)c1 | -4.4 | -1.3 | 6.7 | 25.8 | / | -19.4
O=C(Nc1ccncc1)c1cc(S(=O)(=O)N2CCCC2)ccc1Cl | 5.0 | 46.9* | 20.7 | 8.8 | / | -15.7
O=C1C=C(c2ccc(Cl)c(C(F)(F)F)c2)C[C@@H](c2ccc(Cl)cc2)C1 | -13.2 | -2.8 | -14.0 | 33.3 | / | -6.2
CCOc1cccc(C(=O)Nc2cccc(-c3nnc(-c4ccc(C)cc4)o3)c2)c1 | 34.6 | -4.3 | 0.7 | 56.8* | 20.8 | -67.9*
COc1cc([C@H]2c3[nH]c4ccccc4c3C[C@H]3C(=O)N4[C@@H](c5cc(OC)c(OC)c(OC)c5)c5[nH]c6ccccc6c5C[C@H]4C(=O)N23)cc(OC)c1OC | 48.7 | -2.3 | 52.2* | 39.4 | 8.9 | -22.7
O=C(O)CCn1cc(-c2ccc(F)cc2)nc1-c1ccncc1 | -12.7 | -2.3 | 4.7 | -2.0 | / | 8.4
SMILES | C8 TRAIL sens | iPSC survival up | HIF-2a inh | CF NFkB inh | PPC-1+TRAIL kill | KKLEB tox
O=C(Nc1ccc(C(=O)O)cc1)/C(=C\C=C\c1ccccc1)NC(=O)c1ccccc1Cl | 53.9* | -0.3 | -107.0 | -24.0 | / | 6.0
Cc1ccc(OCC(=O)Nc2ccccc2C(N)=O)cc1 | 52.2* | -0.6 | -249.1 | -14.8 | / | 1.0
O=C(Nc1ccc(S(=O)(=O)Nc2cnc3ccccc3n2)cc1)c1cccc(OC(F)F)c1 | -18.6 | -0.7 | 16.1 | -23.5 | / | 18.1
Cc1c(CN2CCC(CO)(CCOc3ccccc3)CC2)c(=O)n(-c2ccccc2)n1C | 6.9 | 2.6 | 2.6 | -1.4 | 3.5 | 3.4
CC(=O)c1ccc(NC(=O)Nc2ccccc2)cc1 | 60.1* | -1.4 | -85.8 | 12.6 | 40.0 | 5.6
Cc1nn(-c2ccccc2)c(/N=C/c2ccc(O)cc2)c1-c1ccccc1 | 52.8* | -2.5 | -202.3 | 4.9 | 39.6 | -9.3
O=C(CN(Cc1ccccc1Cl)C(=O)c1csnn1)NC1CCCC1 | -21.1 | 0.7 | 1.5 | 6.8 | / | -12.1
NS(=O)(=O)c1ccc(CNC(=O)Cn2nc(C(F)F)cc2C(F)F)cc1 | -16.6 | -0.2 | 10.0 | -8.0 | / | 8.5
Cc1ccc(NC(=O)C2CCN(S(=O)(=O)c3cccnc3)CC2)cc1C | 3.8 | 1.3 | 7.4 | -4.8 | / | -3.8
Cc1ccc(/C=C2\S/C(=N/S(=O)(=O)c3cccs3)NC2=O)cc1 | 5.8 | 2.1 | 5.0 | 15.4 | 2.4 | 2.2
O=C(CN(C(=O)CNC(=O)c1ccco1)c1ccccc1F)NC1CCCCC1 | -9.1 | 0.1 | 8.0 | -13.4 | / | 1.7
O=S(=O)(c1cnc(Cl)c(Cl)c1)N1CCCc2ccccc21 | -0.5 | -1.3 | 21.5 | -8.2 | 42.6 | 14.2
N#CC1=C(N)OC2=C(C(=O)CC(c3ccccc3)C2)C1c1ccoc1 (centres undefined) | 1.7 | -0.1 | 13.8 | 5.5 | 85.2* | 6.3
C[C@@H]1CN([C@@H](C)CO)C(=O)CCCn2cc(nn2)CO[C@H]1CN(C)S(=O)(=O)c1ccc2c(c1)OCCCO2 | 8.1 | -1.5 | -6.9 | 32.2 | / | 2.5
CCOc1ccc(NC(=O)Nc2ccc3c(c2)N(C)C(=O)CS3)cc1 | 2.6 | -0.3 | -10.0 | 17.0 | 6.6 | 8.8
COc1cccc(N=c2oc3ccccc3cc2-c2nc3ccccc3[nH]2)c1 | 37.9 | -5.2 | -170.2 | 3.5 | 44.1 | -17.4
CC1(C)N=C(N)N=C(N)N1c1cccc(CC(=O)Nc2ccccc2)c1 | 78.0* | -2.7 | -4.8 | 11.9 | / | 0.5
Cc1ccc(Nc2nc(N)[nH]c(=O)c2N=O)cc1 | -1.2 | -0.4 | 17.9 | -11.8 | 0.8 | 2.5
CC(=NNC(=S)N1CCCCC1)c1ccccn1 | 23.2 | -3.9 | -87.7 | -17.8 | / | -3.7
CC(=O)[C@H]1CC[C@H]2[C@@H]3C[C@H](C)C4=CC(=O)CC[C@]4(C)[C@H]3[C@@H](O)C[C@]12C | 8.9 | -2.9 | 16.7 | 56.6* | -2.2 | 19.8
CS(=O)(=O)c1ccc(C(=O)NCCN2C(=O)S/C(=C\c3cccnc3)C2=O)cc1[N+](=O)[O-] | -10.1 | 0.8 | 7.5 | 78.0* | 24.4 | -68.0*
Cn1c(Cl)nc2ccccc21 | -4.0 | -0.1 | -9.1 | -5.9 | 6.1 | 5.9
Cc1cc(C(=O)O/N=C(\N)c2ccc(C(C)(C)C)cc2)no1 | 7.9 | -0.6 | -286.5 | -4.1 | 11.8 | 5.5
